High-throughput results from PubChem.
The list is not random: actives were taken first. Their share in the collection is about 22%.
CYP2C19 activ: activators of human cytochrome P450 2C19; P33261; recombinant CYP2C19, luciferin-H EGE luminescence; active compounds read high; 0 = fully inhibited enzyme, 1 = untreated enzyme; activation factor at 5 µM; 96,000 tested, under 10 active;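 active = activation factor of at least 2 at 5 µM in the primary screen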;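 also: 0 = wells with 2.5 mM tranylcypromine and 1 = vehicle-only wells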
Target sequence (P33261 whole entry, looked up): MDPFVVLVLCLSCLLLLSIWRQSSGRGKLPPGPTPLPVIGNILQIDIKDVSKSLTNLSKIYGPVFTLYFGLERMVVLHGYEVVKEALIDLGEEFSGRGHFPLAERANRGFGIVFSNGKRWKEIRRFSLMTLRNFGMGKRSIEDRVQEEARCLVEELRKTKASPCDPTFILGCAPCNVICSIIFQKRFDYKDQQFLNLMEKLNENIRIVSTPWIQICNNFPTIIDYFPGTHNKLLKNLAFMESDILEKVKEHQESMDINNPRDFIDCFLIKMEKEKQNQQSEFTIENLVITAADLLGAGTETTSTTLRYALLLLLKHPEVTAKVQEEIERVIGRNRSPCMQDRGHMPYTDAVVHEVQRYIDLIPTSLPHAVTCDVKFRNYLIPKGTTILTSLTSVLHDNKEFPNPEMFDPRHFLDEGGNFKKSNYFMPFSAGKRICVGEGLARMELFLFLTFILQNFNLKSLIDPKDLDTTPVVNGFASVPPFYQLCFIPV
CYP2C9 act: CYP2C9 (human) activation | P11712 | recombinant CYP2C9, luciferin-H conversion, luminescence; active compounds read high; factor 1 = untreated enzyme, 0 = blocked | activation factor at 5 µM | hit rate 1.4% among 96,000 | AID 1024;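 active = activation factor of 2 or more for CYP2C9 at a 5 µM dose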;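 also: 0 = sulfaphenazole-blocked wells and 1 = vehicle-only wells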
CYP2C19 inh: inhibitors of human CYP2C19. AID 778. CYP2C19 Supersomes, luciferin-H EGE luminescence, 30 min. hit rate 21% among 96,000. P33261. inhibition, % at 5 µM;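 active = CYP2C19 inhibition above a set limit at 5 µM in the primary screen, cut at about 50% in these data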;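 also: plate controls were negative control wells for no effect and 2.5 mM tranylcypromine positive control for full effect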
CYP2C9 inhib: human CYP2C9 inhibition | P11712 | CYP2C9 Supersomes, luciferin-H conversion, luminescence | inhibition, % at 5 µM | hit rate 20% among 96,000 | AID 777;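 active = blocking of liver enzyme CYP2C9 beyond about 50% at 5 µM, limit read from the data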
Measles CPE: protection of cells from measles virus. Measles virus-infected cells, CPE protection, absorbance. protection (pct of control), % at 4 µM. hit rate 1.5% among 140,000. AID 841; in the data active = protection mostly above about 24%, no sharp cut-off; inactive = mostly below about 26%
* = called active by the depositor; x = not tested or not shown.

SMILES	CYP2C19 activ	CYP2C9 act	CYP2C19 inh	CYP2C9 inhib	Measles CPE
COC(=O)C(Cc1cncn1COCc1ccccc1)NC(=O)OC(C)(C)C (stereo not drawn)	0.6	0.8	36	25	3
O=S(=O)(NCc1ccc2c(c1)OCO2)c1cnc[nH]1	0.3	0.1	70*	92*	38
O=C(C1CCN(c2ccc(N3CCOCC3)nn2)CC1)N1CCN(c2ccc(F)cc2)CC1	1	1	1	4	9
CCOC(=O)Cn1c(C)cc(=O)c2ccccc21	1	1	4	-4	10
CC(C)c1cc(C(F)(F)F)n2nc(C(=O)Nc3ccc4c(c3)OCO4)cc2n1	0.8	0.7	22	32	3
COc1ccc(-c2nnc(SC(C)C(=O)Nc3nccs3)n2Cc2ccccc2)cc1OC (stereo not drawn)	0.6	0.4	44	56*	19
O=C(NCCCn1ccnc1)c1cc2cc([N+](=O)[O-])ccc2oc1=O	x	x	x	x	6
Cc1nnc(NC(=O)CSc2nnc(-c3ccoc3C)n2CC(C)C)s1	0.6	0.5	41	46	2
CCCCC(=O)/C=C/n1c(=S)oc2ccccc21	x	x	x	x	0
Cc1nc2c3ccccc3nc(SCC(=O)N3CC(C)CC(C)C3)n2n1 (stereo not drawn)	0.5	0.8	54*	23	6
COC(=O)c1cc(C#N)c(NCc2ccccc2)nc1C	0.9	1	11	4	20
CC(NC(=O)CSCc1ccccc1Br)c1ccccc1 (stereo not drawn)	x	x	x	x	22
COc1ccc(CCn2c(C)cc(C(=O)CSc3nnnn3C)c2C)cc1	0.6	0.8	41	19	16
CCOC(=O)c1c(NC(=O)CC)sc(C(=O)N2CCCCC2)c1C	0.3	0.4	75*	57*	21
CCCOc1ccc(/C=C/C(=O)Nc2ccc([N+](=O)[O-])cc2)cc1	0.6	0.4	42	59*	51*
CCn1c(SCc2ccc(C)cc2)nnc1C1CCN(S(=O)(=O)c2ccc(OC)cc2)CC1	0.7	1.8	32	-78	20
COc1ccc(C2C(C(N)=O)=C(C)Nc3nc(-c4cccc(Cl)c4)nn32)cc1OC (stereo not drawn)	0.4	0.6	56*	41	7
Cc1cccc(N2CCN(C(=O)CCNS(=O)(=O)c3ccc4c(c3)CCC(=O)N4)CC2)c1C	1	0.4	-3	58*	4
Nc1nc(CN2CCN(c3ccccc3F)CC2)nc(Nc2ccccc2)n1	0.6	0.2	42	77*	4
COc1cc(OC)cc(C(=O)N2CCN(Cc3ccccc3C(F)(F)F)CC2)c1	0.2	0.7	78*	30	20
COC(=O)CN1C(=O)S/C(=C/c2cc(C)n(C)c2C)C1=O	0.8	0.5	23	51*	4
COc1ccc(-c2nnc3sc(COc4ccccc4)nn23)cc1	0.6	0.7	36	26	3
COc1ccccc1CN(Cc1nc2ccccc2c(=O)[nH]1)C(=O)Nc1cccc(C)c1	0.3	0.4	67*	57*	8
COC(=O)c1[nH]c2ccc(C)cc2c1NC(=O)CN1CCCC(C)(C)C1	0.6	0.8	39	18	3
Cc1nn(Cc2ccc(Cl)c(Cl)c2)c(C)c1NC(=O)c1noc2c1CCCCC2	0.9	0.9	6	6	11
SMILES	CYP2C19 activ	CYP2C9 act	CYP2C19 inh	CYP2C9 inhib	Measles CPE
CC(NS(=O)(=O)c1ccc2c(c1)OCCCO2)C(=O)O (stereo not drawn)	x	x	x	x	11
c1ccc2c(c1)c1ccccc1n1c(-c3ccc4c(c3)OCO4)nnc21	1	0.9	2	6	9
O=C(NCCc1ccncc1)Nc1cccc(Cl)c1	0	0	98*	98*	17
Cc1nnc(NC(=O)c2ccc(S(=O)(=O)N(C)Cc3ccccc3)cc2)o1	1.1	0.2	-11	78*	14
Cc1cccc(NC(=O)CN2C(=O)NC(C)(c3ccc4c(c3)OCO4)C2=O)c1 (stereo not drawn)	0.7	0.3	27	67*	2
CCOC(=O)Nc1nnc(-c2ccccc2OC)s1	x	x	x	x	13
CCOc1ccc(CN(CCC#N)C(=S)NC(=O)c2ccccc2)cc1	x	x	x	x	10
COC(=O)c1cc2occc2n1Cc1ccc(Cl)cc1	1	0.9	2	11	5
CCOC(=O)C(C(=O)Nc1cccc(C)c1)C1CCCCC1 (stereo not drawn)	0.2	0.4	82*	55*	2
Cc1ccccc1CS(=O)(=O)c1snnc1C	0.5	1	55*	-1	4
CCn1nnnc1NCc1cccn1C	0.7	0.2	26	76*	4
